According to PubChem BioAssay AID624319 (Sanford-Burnham Center for Chemical Genomics, 2012):
Hit rate of the full screen: of about 1,400 compounds, about 210 (15%) were called active. Only a sample is shown. Unmarked numbers belong to inactive results. No stated cut-off is given here; in the data, active means inhibition mostly above about 39% (no sharp cut-off); inactive means mostly below about 34%.

Target: Sentrin-specific protease 8 (Homo sapiens) (UniProt Q96LD8)
Experiment: retest of SENP8 deneddylase blockers – biochemical, Nedd8 protein substrate, single concentration, confirmation (AID 624319)
Conditions: purified SENP8, Nedd8-AMC/pro-Nedd8 cleavage fluorescence, 30 min; at 25 µM; hits give high values

Chain of Sentrin-specific protease 8 (Homo sapiens) (Q96LD8 whole entry, looked up): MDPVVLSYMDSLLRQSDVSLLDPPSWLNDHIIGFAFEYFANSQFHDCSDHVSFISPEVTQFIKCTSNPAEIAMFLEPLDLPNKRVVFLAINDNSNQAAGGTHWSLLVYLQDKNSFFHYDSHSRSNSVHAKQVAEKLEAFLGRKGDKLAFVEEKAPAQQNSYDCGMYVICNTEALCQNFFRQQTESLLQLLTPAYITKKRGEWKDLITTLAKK

SMILES	inhibition
COc1ccc(-c2nnco2)cc1OC	14.3%
CCOC(=O)C1CCCN(C(=O)c2ccc(C)c(F)c2)CC1 (stereo not drawn)	10.1%
Cc1ccc(C(=O)c2ccc(N3CCN(C)CC3)c([N+](=O)[O-])c2)cc1	14.5%
Cc1[nH][nH]c(=O)c1C(c1ccc(-c2ccc(Cl)cc2)o1)c1c(C)[nH][nH]c1=O	49.8% (active)
Cc1sc2ccccc2c1CNC[C@H]1O[C@@H](n2ccc(=O)[nH]c2=O)[C@H](O)[C@@H]1O	8.62%
Cc1cc([N+](=O)[O-])c(NC2CCCCC2)c([N+](=O)[O-])c1	11%
CC/C(=N/Nc1ccccc1)c1cnnc(SC)n1	16.1%
O=C1CC(c2ccccc2)=NN1c1ccc([N+](=O)[O-])cc1	46.5% (active)
CCN=C1SC(CC(=O)Nc2ccc(C)cc2)C(=O)N1CC (stereo not drawn)	12.9%
Cc1cc(C)c(/C=C2\C(=O)Nc3ccccc32)[nH]1	11.5%
COc1cccc(N(CC(=O)NCCSc2ccccn2)S(C)(=O)=O)c1	3.26%
CCN(CC)C(=O)CCC(=O)Nc1ccc(C(=O)OC)cc1	8%
O=C(NC(=S)N1CCCCC1c1cccnc1)c1ccccc1 (stereo not drawn)	8.53%
O=c1[nH]n2c(=O)c3c([nH]c2c1N=Nc1ccccc1)CCC3	25.4%
CC1CCN(c2ccc([N+](=O)[O-])c(SCCO)c2)CC1	19.1%
CCOc1cc(NC(=O)c2ccccc2C(=O)O)c(OCC)cc1NC(=O)c1ccccc1F	-3.99%
COC(=O)CCCC1=CC2=CC(=O)C(C)(OC(=O)c3cccs3)C(=O)C2=CN1CC(C)C (stereo not drawn)	52.7% (active)
COc1ccc(-c2[nH][nH]c(=O)c2NC(=O)c2ccc([N+](=O)[O-])cc2)cc1	34.5%
CCN1CCC2(CC1)N=C(c1ccc(F)cc1)C(=S)N2C(=O)c1ccc(C)cc1	54.5% (active)
O=C(NCCCN1CCN(c2ccc(F)cc2)CC1)Nc1ccc([N+](=O)[O-])cc1	31.9%
CCOC(=O)c1ccc(N2C(=O)CC(N(C)Cc3ccccc3)C2=O)cc1 (stereo not drawn)	18.6%
Cc1cccc(OCC(=O)NC(=S)Nc2ccccc2N2CCOCC2)c1	13%
CCC(C)[C@H](NC(=O)N1c2ccccc2NC(=O)[C@@H]1C(C)C)C(=O)N[C@@H](Cc1ccccc1)C(=O)O (stereo partly drawn)	7.29%
CCOc1ccc(NCCC(=O)c2ccc3c(c2)OCO3)cc1	23.6%
CCOc1ccc(C(c2c(C)[nH][nH]c2=O)c2c(C)[nH][nH]c2=O)cc1OCC	2.47%
Nn1cnnc1N/N=C/c1cc([N+](=O)[O-])c(Cl)cc1Cl	16.6%

SMILES	inhibition
Oc1ccc(N=Cc2sc3ccccc3c2Cl)cc1	11.3%
O=C(COC(=O)c1ccc([N+](=O)[O-])o1)NC12CC3CC(CC(C3)C1)C2	81.4% (active)
COC(=O)Cn1c2ccc(C)cc2c2nc(C)sc21	14.2%
Cc1cc(C)nc(N/N=C/c2ccc([N+](=O)[O-])o2)n1	22.3%
Cc1ccc(NS(=O)(=O)c2ccc(N/N=C/c3ccccc3OCC(=O)O)c([N+](=O)[O-])c2)c(C)c1	29.4%
CC(C)CC(=O)N=C1SC2CS(=O)(=O)CC2N1CCc1ccccc1 (stereo not drawn)	-0.28%
O=C(Cc1ccccc1)NC(=S)Nc1ccc(N2CCCCC2)cc1	11.4%
COC(=O)C1=C(C(=O)c2ccc(C)cc2)C(c2ccccc2)n2nnnc2N1 (stereo not drawn)	18.1%
CC(C)[C@H](NC(=O)N1CC(=O)Nc2ccccc21)C(=O)N[C@@H](Cc1c[nH]c2ccccc12)C(=O)O	15%
CCc1ccccc1NC(=O)[C@@H]1CCC(=O)N1C1OC(=O)c2c1ccc(OC)c2OC (stereo partly drawn)	13.7%
CCc1ccccc1NC1c2ccccc2C(=O)N1c1cccnc1 (stereo not drawn)	12.2%
Cc1ccc(C(=O)N/N=C\c2cc(Br)c(Br)o2)cn1	6.43%
c1coc(-c2nc3nc4ccccc4n3nc2-c2ccco2)c1	20.6%
COc1ccc(Br)cc1/C=N/Nc1ccc(S(=O)(=O)Nc2ccccc2C(=O)O)cc1[N+](=O)[O-]	21.5%
O=C(c1cccc(F)c1)N1CCN(c2ccc([N+](=O)[O-])c3cccnc23)CC1	16.9%
O=P(O)(CP(=O)(c1ccccc1)c1ccccc1)c1ccccc1O	13.6%
COc1ccc(S(=O)(=O)Nc2ccc3cn[nH]c3c2)cc1[N+](=O)[O-]	14.1%
CN(c1ccc(C(=O)N2CCc3ccccc3C2)cc1)S(C)(=O)=O	42.8% (active)
O=C(Nc1cc2c3c(c1)C1CCCC1CN3CC1CCCC21)c1ccc([N+](=O)[O-])cc1 (stereo not drawn)	24.6%
O=C(Nc1ccc(C(=O)O)c(O)c1)c1ccccc1	0.26%
CC(C)Cc1nnc(NC(=O)CCC(=O)Nc2ccc3cn[nH]c3c2)s1	2.31%
O=C(COc1ccccc1)N1CCc2ccccc2C1	44.4% (active)
O=C(OCC(=O)N1CCN(c2ccccc2)CC1)c1ccc([N+](=O)[O-])s1	57% (active)
CC1(C)C2CCC1(C)C(OC(=O)c1ccc(O)cc1)C2 (stereo not drawn)	18.1%
NN=C(NN=Cc1ccccc1)c1ccccc1	43.8% (active)
O=[N+]([O-])c1ccccc1NCc1ccccc1Cl	20.6%

SMILES	inhibition
O=C(c1ccccc1)N1CCN(c2ccc([N+](=O)[O-])c(NCc3ccco3)c2)CC1	14.3%
CCOCCCn1c(NN)nc2ccccc2c1=O	0.12%
CN1C(=O)/C(=C/C=C2\SCCN2C)OC1=S	29.4%
CN1CCc2ccccc2C1Cc1ccccc1NC(=O)c1sc2ccccc2c1Cl (stereo not drawn)	0.2%
O=[N+]([O-])c1ccc(C=Nc2ccc(Cl)cc2Cl)s1	14.4%
Cc1ccc(C(=O)N/C(=C/c2ccc(-c3cccc([N+](=O)[O-])c3)o2)C(=O)NCCCN(C)C)cc1	17.4%
CCc1ccc(-c2nnn(Cc3nn[nH]n3)n2)cc1	10.7%
Nc1ccc2nc3c(=O)[nH]c(=S)[nH]c3nc2c1	26.8%
Cn1c2ccc(F)cc2c2nnc(NN)nc21	-8.09%
COc1cc(C(=S)N2CCOCC2)cc(OC)c1OC(=O)c1cc([N+](=O)[O-])cc([N+](=O)[O-])c1	26.8%
CCCCCCCCCCCCCCCC(=O)OC/C=C(C)/C=C/C=C(C)/C=C/C1=C(C)CCCC1(C)C	4.1%
O=C1Nc2ccc([N+](=O)[O-])cc2C1=Nc1cccc(CO)c1	76.8% (active)
O=[N+]([O-])c1ccc(N2CCSCC2)cc1O	22.9%
COc1ccc(C(=O)c2c3ccc([N+](=O)[O-])cc3[n+]([O-])n2CCCN)cc1	70.5% (active)
CN1CCN(S(=O)(=O)c2ccc(N3CCN(c4ccccc4O)CC3)c([N+](=O)[O-])c2)CC1	29.3%
CCCCNCCS(=O)(=O)NCc1ccccc1	26.8%
CCCC1CCC(=NNC(=S)NCCc2ccccc2)CC1 (stereo not drawn)	5.71%
Cc1ccccc1NCC(=O)N/N=C\c1ccc([N+](=O)[O-])s1	31.1%
CC(=O)N1CCN(S(=O)(=O)c2cccc(C(=O)NC3CCC(C)CC3)c2)CC1 (stereo not drawn)	3.29%
CCOC(=O)CNC(=O)N1c2ccccc2Sc2ccccc21	16.6%
CC1(C)Cc2cccc(OCC(=O)Nc3nccs3)c2O1	2.41%
CCOC(=O)/C(=N\Nc1ccccc1[N+](=O)[O-])c1csc(Nc2ccccc2)n1	15%
Cc1nc(SCC(=O)c2ccccc2)c([N+](=O)[O-])[nH]1	10.2%
CCOC(=O)C(CC)Sc1ncnc2c1nnn2-c1ccc(F)cc1 (stereo not drawn)	14.5%
CCc1cccc(C)c1NC(=O)COC(=O)CC1CCCC1	29.1%
O=c1[nH]c2ccccc2s1	1.69%
